The target of the assay is T1, Protein deacetylase HDAC6 (Homo sapiens) (UniProt Q9UBN7).
T1 sequence (whole entry): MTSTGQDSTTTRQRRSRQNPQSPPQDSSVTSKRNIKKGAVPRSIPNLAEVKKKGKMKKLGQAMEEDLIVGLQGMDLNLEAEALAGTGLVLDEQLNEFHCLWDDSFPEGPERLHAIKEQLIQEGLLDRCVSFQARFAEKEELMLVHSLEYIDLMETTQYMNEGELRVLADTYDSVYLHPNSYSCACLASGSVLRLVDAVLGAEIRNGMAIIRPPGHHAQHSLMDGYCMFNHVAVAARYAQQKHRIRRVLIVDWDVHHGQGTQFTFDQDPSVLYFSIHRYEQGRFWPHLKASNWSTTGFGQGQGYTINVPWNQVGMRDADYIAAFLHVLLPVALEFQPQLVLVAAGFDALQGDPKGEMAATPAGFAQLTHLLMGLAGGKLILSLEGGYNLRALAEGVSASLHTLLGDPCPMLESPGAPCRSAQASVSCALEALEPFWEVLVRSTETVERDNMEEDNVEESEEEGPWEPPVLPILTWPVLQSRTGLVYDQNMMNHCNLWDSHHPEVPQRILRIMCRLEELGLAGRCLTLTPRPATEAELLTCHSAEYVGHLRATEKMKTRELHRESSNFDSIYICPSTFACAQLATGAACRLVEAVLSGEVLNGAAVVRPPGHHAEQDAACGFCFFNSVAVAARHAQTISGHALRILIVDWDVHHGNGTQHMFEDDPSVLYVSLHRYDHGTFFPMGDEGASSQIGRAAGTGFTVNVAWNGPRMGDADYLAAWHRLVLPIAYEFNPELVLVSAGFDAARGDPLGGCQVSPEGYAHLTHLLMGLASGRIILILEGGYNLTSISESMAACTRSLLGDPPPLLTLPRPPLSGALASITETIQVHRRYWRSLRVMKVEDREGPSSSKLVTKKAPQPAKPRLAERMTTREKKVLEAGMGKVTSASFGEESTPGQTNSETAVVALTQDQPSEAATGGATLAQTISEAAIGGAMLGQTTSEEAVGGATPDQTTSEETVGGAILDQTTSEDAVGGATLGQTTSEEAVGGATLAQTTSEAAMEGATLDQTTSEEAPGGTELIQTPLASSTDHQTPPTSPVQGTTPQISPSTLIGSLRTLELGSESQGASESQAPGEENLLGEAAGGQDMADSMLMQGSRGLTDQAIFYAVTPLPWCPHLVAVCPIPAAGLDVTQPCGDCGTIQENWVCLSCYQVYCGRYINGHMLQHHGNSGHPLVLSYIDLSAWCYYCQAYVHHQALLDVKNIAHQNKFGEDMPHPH
The settings on record: at 10 µM.

The inhibition is the relative decrease from the control value, in per cent.

Each structure is given as a SMILES string. Out of some 5,600 compounds screened, about 390 (7%) showed an effect of 50% or more. Many of the other results were omitted from the sample, so strong results are more common in it than they were.

Turning to `CC(C)c1ccc2oc3nc(N)c(C(=O)O)cc3c(=O)c2c1`, the inhibition worked out at 98.2%.

Consider `O=C(Nc1cc(-c2ccccc2)nn1-c1ccccc1F)c1ccc([N+](=O)[O-])cc1`, for which the inhibition was 73.6%.

In the case of `N=C(N)NCCCC(NC(=O)C1CCCN1C(=O)C1CSSCCC(=O)NC(Cc2ccc(O)cc2)C(=O)NC(Cc2ccccc2)C(=O)NC(CCC(N)=O)C(=O)NC(CC(N)=O)C(=O)N1)C(=O)NCC(N)=O` (configuration not stated), the inhibition came out at 12.1%.

For the molecule `CC(C)Nc1cccnc1N1CCN(C(=O)c2cc3cc(NS(C)(=O)=O)ccc3[nH]2)CC1`, the inhibition was found to be 51.2%.

`CC(C)(Sc1ccc(CCN(CCCCC2CCCCC2)C(=O)NC2CCCCC2)cc1)C(=O)O`: the inhibition was 10.4%.

As for `C[C@]1(O)C[C@@H](c2nc(-c3ccc4ccc(-c5ccccc5)nc4c3)c3c(N)nccn32)C1`, the inhibition was found to be 29.4%.

As to `O=C1c2c(O)cc(O)cc2O[C@H](c2ccc(O)c(O)c2)[C@H]1O`, the inhibition is 10.8%.

As for `O=C(O)[C@@H](S)[C@@H](S)C(=O)O`, the inhibition turned out to be 28.7%.

In the case of `Cc1nn(-c2ccccc2)c(C)c1/C=N/N1CCN(Cc2ccccc2)CC1`, the inhibition amounted to 9.22%.

With `CC(C)Oc1ccc2c(=O)c3cc(C(=O)O)ccc3oc2c1`, the inhibition stood at 87.4%.

In the case of `CNC(=O)c1ccc2c(c1)NC(=O)/C2=C(\Nc1cccc(CN(C)C)c1)c1ccccc1`, the inhibition was found to be 23.6%.

As for `O=C(N[C@@H](Cc1c[nH]c2ccccc12)C(=O)O)c1ccc(Cl)cc1`, the inhibition is 21.4%.

On to `CC1(c2ccccc2)OC(C(=O)O)=CC1=O` (configuration not stated), for which the inhibition turned out to be -2.75%.

As for `COc1ccc2cc(C(C)C(=O)Oc3ccc(C(N)=S)cc3)ccc2c1` (configuration not stated), the inhibition was 29%.

`C=CCNc1nc(NCC=C)nc(N2CCN(C(c3ccc(F)cc3)c3ccc(F)cc3)CC2)n1`: the inhibition worked out at -4.35%.

As for `CC(=O)Oc1ccccc1C(=O)O`, the inhibition came out at 2.2%.

On to `CNC(=O)c1c(C)oc2cc(Oc3ncnc4cc(OC)c(OC)cc34)ccc12`, for which the inhibition was determined as -6.42%.

As to `C=CCSCC1Nc2cc(Cl)c(S(N)(=O)=O)cc2S(=O)(=O)N1` (configuration not stated), the inhibition came out at 12%.

For `CC(=O)c1ccc2c(c1)N(CCCN1CCC(CCO)CC1)c1ccccc1S2`, the inhibition came out at 76.9%.

Consider `Cc1cnc(NC(=O)Nc2cc(Br)c(C)cc2OC[C@@H]2CNCCO2)cn1`, for which the inhibition was found to be -8.01%.

On to `C1=Cc2cccc(OCC3CNCCO3)c2C1` (configuration not stated), for which the inhibition is 18.4%.

As for `COc1cccc(OC)c1OCCNCC1COc2ccccc2O1` (configuration not stated), the inhibition came to -6.9%.

With `Clc1cc(Cl)c(OCC#CI)cc1Cl`, the inhibition is 4.74%.

Turning to `Cc1cc(=O)oc2cc(O)ccc12`, the inhibition was 35.6%.

Turning to `COc1cc2c(cc1OC)CN(CCc1ccc(NC(=O)c3cccc4c(=O)c5cccc(OC)c5[nH]c34)cc1)CC2`, the inhibition is 59.7%.

Consider `O=C(O)COCCN1CCN(C(c2ccccc2)c2ccc(Cl)cc2)CC1` (configuration not stated), for which the inhibition was -6.57%.

Consider `O=S(=O)(c1cccc2c(O)nccc12)N1CCCNCC1`, for which the inhibition stood at 9.53%.

For `COc1cc2c(NC3CCN(C(C)C)CC3)nc(N3CCC(F)(F)CC3)nc2cc1OCCCN1CCCC1`, the inhibition is -5.91%.

For the molecule `O=C(O)c1cc([N+](=O)[O-])ccc1NCCCc1ccccc1`, the inhibition was determined as 109%.

Take `Cc1ccc(Sc2ccccc2N2CCNCC2)c(C)c1`: the inhibition is -7.14%.

For `O=C1c2ccccc2C(=O)C1c1ccccc1`, the inhibition amounted to 7.2%.

`FC(F)c1nc2ccccc2n1-c1nc(N2CCOCC2)nc(N2CCOCC2)n1`: the inhibition came to 29.1%.

For the molecule `CCCCCCCCCCCCCCCCCCO`, the inhibition is 10.8%.

As to `Nc1ncnc2[nH]nc(Nc3ccc(F)cc3)c12`, the inhibition worked out at 17.6%.

In the case of `c1ccc(N2CCN(Cc3nc4ccccc4[nH]3)CC2)nc1`, the inhibition amounted to 20.5%.

For the molecule `Clc1cccc(Cl)c1CSc1nnc(-c2cnccn2)s1`, the inhibition was determined as 65.2%.

`O=c1[nH]c2cc(C(F)(F)F)c(N3CCOCC3)cc2n(CP(=O)(O)O)c1=O`: the inhibition came to 1.79%.

Regarding `COc1c(OCCCN2CCOCC2)ccc2c1N=C(NC(=O)c1cnc(N)nc1)N1CCN=C21`, the inhibition is 8.29%.

For the molecule `CC(C)=CCC/C(C)=C/CC/C(C)=C/CC[C@]1(C)CCc2cc(O)cc(C)c2O1`, the inhibition was found to be -4.35%.

Regarding `CCCCCN1CCC(C(N)=O)CC1`, the inhibition worked out at 3.67%.

For the molecule `O=C1CC2(CCCC2)CC(=O)N1CCNCC1COc2ccccc2O1` (configuration not stated), the inhibition is 5.51%.

Consider `CCCCOc1ccc(CC(=O)NO)cc1`, for which the inhibition was 73%.

On to `FC(F)(F)c1cc(NC(=S)Nc2ccc(Br)cc2-c2nnn[nH]2)cc(C(F)(F)F)c1`, for which the inhibition came to 74.5%.

In the case of `CC(O)C(N)C(=O)O` (configuration not stated), the inhibition is 8.96%.

Regarding `C[C@H]1NCc2cc(-c3ccc4c(=O)c(C(=O)O)cn(C5CC5)c4c3OC(F)F)ccc21`, the inhibition worked out at 14.9%.

In the case of `CO/N=C(/C(=O)N[C@@H]1C(=O)N2C(C(=O)O)=C(CSc3nc(=O)c(O)nn3C)CS[C@H]12)c1csc(N)n1`, the inhibition is -3.44%.

For `Cc1ccc(F)c(NC(=O)Nc2ccc(-c3cccc4[nH]nc(N)c34)cc2)c1`, the inhibition amounted to 94.5%.

As to `CC(C)[C@H]1c2ccc(F)cc2CC[C@@]1(CCN(C)CCCc1nc2ccccc2[nH]1)OC(=O)C1CC1`, the inhibition is 15.1%.

On to `O=C1Nc2ccccc2/C1=C1/Nc2ccccc2C1=O`, for which the inhibition stood at 60.6%.

As for `CCOC(=O)COc1ccc2c(c1)C[C@@H](NC[C@H](O)c1cccc(Cl)c1)CC2`, the inhibition is 16.8%.

On to `Oc1cc(O)cc(/C=C/c2ccc(O)c(O)c2)c1`, for which the inhibition was determined as 85.2%.

As to `C[C@H](NC(=O)CNC(=O)c1cccc(Cl)c1)c1ccccc1`, the inhibition came out at 21.1%.
